Structures are written as SMILES. Results filed as inconclusive are left out. Calls of active or inactive are those of the source. Calls follow the shape of the dose curve; as a rule, active = well fitted inhibition curve with a large enough effect; inconclusive = small, poorly fitted or top-dose-only effect; inactive = flat fitted curve, though single readings scatter.

Sequence of Calcium and integrin-binding protein 1 (Homo sapiens) (Q99828 whole entry, looked up): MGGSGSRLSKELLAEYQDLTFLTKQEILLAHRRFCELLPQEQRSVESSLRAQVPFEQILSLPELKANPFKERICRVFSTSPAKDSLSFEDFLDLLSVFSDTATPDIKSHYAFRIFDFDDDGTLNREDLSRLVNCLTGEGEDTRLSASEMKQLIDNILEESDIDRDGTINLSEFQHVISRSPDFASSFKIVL

The target of this assay is Calcium and integrin-binding protein 1 (Homo sapiens) (UniProt Q99828). Briefly: Primary qHTS for Identification of Calcium Integrin Binding Protein 1 (CIB1) Competitor (AID 1508620).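 Also: GST tagged CIB1 binding a fluorescein labelled alphaIIb integrin peptide tracer; top concentration of the series differs between compounds.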 The conditions noted are these: CIB1-GST / FITC-alphaIIb peptide fluorescence polarization; series mostly up to 57.7 µM. The source says:
Assay Provider: Ulhas P. Naik, PhD Sidney Kimmel Medical College Thomas Jefferson University, Philadelphia, PA Primary function of platelets is to maintain hemostasis. At the site of vascular injury, platelets adhere to adhesive proteins such as collagen and von Willebrand factor. Adherent platelets are activated and generate soluble platelet agonists such as thrombin, ADP and thromboxane A2. Following exposure of circulating platelets to these agonists, results in platelet shape change, granule secretion and activation of platelet integrin alphaIIb-beta3. Ligand binding to activated integrin alphaIIb-beta3 triggers outside-in signaling, leading to platelet aggregation, stabilization of platelet plug, and clot retraction. Upon atherosclerotic plaque rupture also causes platelet plug formation, which underlies a number of cardiovascular diseases such as myocardial infraction and stroke. A number of anti-platelet drugs such as aspirin, clopidogrel, prasugrel, vorapaxar, and eptifibatide are currently available to prevent the thrombotic complications. However, these anti-platelet agents have several limitations including inherent variability in individual responses, developing resistance, and serious bleeding side effects. For these reasons they are not suitable for long-term protection. Based on the experiences with current anti-platelet drugs, it appears that the most useful therapeutic approach is to intersect the secondary responses such as integrin outside-in signaling or recruitment of platelets by TxA2 and secreted ADP. Compounds, which can largely preserve the primary hemostatic function of platelets but inhibit secondary response will be most desired therapeutic agents for treatment of cardiovascular disease. CIB1 is a calcium integrin binding protein, which specifically interact with the alphaIIb subunit of integrin alphaIIb-beta3. Binding of CIB1 to alphaIIb regulates the outside-in signaling in platelets, which is needed for thrombus stabilization and thrombus growth. […] Therefore, we propose that discovery of a small molecule that can prevent the association of CIB1 and alphaIIb-beta3 will be a potential anti-platelet agent that can block the thrombus formation without undue effect on hemostasis. Reference: [1] Naik MU, Nigam A, Manrai P, et al. CIB1 deficiency results in impaired thrombosis: the potential role of CIB1 in outside-in signaling through integrin alpha IIb beta 3. J Thromb Haemost.
PROTOCOL TABLES SEQUENCE No. (1, 2, 3, etc.); […] (e.g., Cells, Incubation, Reagent, etc.); VALUE and DESCRIPTION. 1; Reagent; 3 uL; Protein or buffer (4/3x) 2; Compound; 46 nL; Control inhibitor / compound library 3; Time; 15 min; Room temperature incubation 4; Reagent; 1 uL; Fluorescent labeled peptide (4x) 5; Time; 1000 rpm; Centrifuge 6; Time; 15 min; Room temperature incubation 7; Detection; Ex 480/ Em 540; ViewLux Fluorescence Read NOTES (numbers refer to sequence above) 1; Protein Mixture: C1B1-GST (final concentrations of 1 uM). […] 3; Room temperature incubation. 4; Fluorescent Labeled Peptide: FITC-aIIb (final concentration of 100 nM). Sequence of alphaIIb peptide: Acetyl-[…]-FITC (purity is 95.83%). 5; Centrifuge 1000 rpm (164 g) for 15 seconds. 6; Room temperature incubation. 7; ViewLux Fluorescent Polization Read: excitation = 480(20) / emission = 540(25) S and P; FITC Dichroic mirror.
(Quantitative high-throughput screening tests each substance at several concentrations.)
In the case of `COC(c1ccccc1)(c1ccccc1)[C@H](Oc1nc(C)cc(C)n1)C(=O)O`, the outcome was inactive.

In the case of `NC(=O)c1cccnc1`, the result was inactive.

Regarding `O=C(O)c1cccnc1`, the result was inactive.

As to `CCOC(=O)[C@H](CCc1ccccc1)N[C@H]1CCc2ccccc2N(CC(=O)O)C1=O`, the result was inactive.

Consider `CCCCS(=N)(=O)CCC(N)C(=O)O` (stereo not given), for which the result was inactive.

As for `O=P(O)(O)C(O)(Cc1cccnc1)P(=O)(O)O`, the result was inactive.

Take `CNS(=O)(=O)CCc1ccc2[nH]cc(C3CCN(C)CC3)c2c1`: the outcome was inactive.

As for `CC1=NN(c2ccccc2)C(=O)C1`, the result was inactive.

For the compound `Nc1nc(N)c2nc(CNc3ccc(C(=O)NC(CCC(=O)O)C(=O)O)cc3)cnc2n1` (stereo not given), the result was inactive.

For the compound `NNC(=O)c1ccncc1`, the result was inactive.

With `Cc1cccc(Nc2ccncc2S(=O)(=O)NC(=O)NC(C)C)c1`, the result was inactive.

For the compound `O=C(O)c1ccc(-n2nc(-c3ccccc3O)nc2-c2ccccc2O)cc1`, the outcome was inactive.

Consider `C[C@@H]1CN(c2c(F)c(N)c3c(=O)c(C(=O)O)cn(C4CC4)c3c2F)C[C@H](C)N1`, for which the outcome was inactive.

For `CC(C)(C)NC(=O)[C@H]1CC[C@H]2[C@@H]3CC[C@H]4NC(=O)C=C[C@]4(C)[C@H]3CC[C@]12C`, the result was inactive.

`CCCc1cc(C(N)=S)ccn1`: the result was inactive.

In the case of `CCc1cc(C(N)=S)ccn1`, the result was inactive.

On to `CC1CC2C3CCC4=CC(=O)C=C[C@]4(C)[C@@]3(F)[C@@H](O)C[C@]2(C)[C@@]1(O)C(=O)CO` (stereo not given in full), for which the result was inactive.

On to `Nc1nc(F)nc2c1ncn2[C@@H]1O[C@H](CO)[C@@H](O)[C@@H]1O`, for which the outcome was inactive.

As to `Nc1nc(=S)c2[nH]cnc2[nH]1`, the result was inactive.

Take `CC(=O)[C@H]1CC[C@H]2[C@@H]3CCC4=CC(=O)CC[C@]4(C)[C@H]3CC[C@]12C`: the result was inactive.

For `CC(C)C[C@H](NC(=O)[C@H](CCc1ccccc1)NC(=O)CN1CCOCC1)C(=O)N[C@@H](Cc1ccccc1)C(=O)N[C@@H](CC(C)C)C(=O)[C@@]1(C)CO1`, the result was inactive.

For the compound `CCOC(=O)[C@H](CCc1ccccc1)N[C@H]1CS[C@H](c2cccs2)CN(CC(=O)O)C1=O`, the outcome was inactive.

Consider `CCCN[C@H]1CCc2nc(N)sc2C1`, for which the result was inactive.

As for `Oc1c(Cl)cc(Cl)c2cccnc12`, the outcome was inactive.

Turning to `O=C(O)C1CCCN(CCC=C(c2ccccc2)c2ccccc2)C1` (stereo not given), the result was inactive.

`CCOCC(O)COc1ccc(NC(=O)CC[S+](C)C)cc1` (stereo not given): the result was inactive.

For the compound `CCCOc1ccc(C(=O)OCCN(CC)CC)cc1N`, the result was inactive.

With `OCc1ccc(-c2nn(Cc3ccccc3)c3ccccc23)o1`, the result was inactive.

On to `COc1cc([C@@H]2c3cc4c(cc3[C@H](O)[C@H]3COC(=O)[C@H]23)OCO4)cc(OC)c1OC`, for which the outcome was inactive.

`CCn1cc(C(=O)O)c(=O)c2cc(F)c(N3CCNCC3)nc21`: the result was inactive.

`CC(=O)Oc1ccccc1C(=O)Nc1ncc([N+](=O)[O-])s1`: the outcome was inactive.

Take `Cn1c(=O)c2c(ncn2CC(O)CO)n(C)c1=O` (stereo not given): the outcome was inactive.

`COc1ccc2cc3[n+](cc2c1OC)CCc1cc2c(cc1-3)OCO2`: the outcome was inactive.

For `NC(N)=NC(N)=NCCc1ccccc1`, the result was inactive.

In the case of `O=C(O)c1cc(=O)[nH]c(=O)[nH]1`, the outcome was inactive.

`COc1cccc(N(C)C(=S)Oc2ccc3c(c2)CCCC3)n1`: the result was inactive.

As for `COc1cc(NCc2ccc3nc(N)nc(N)c3c2C)cc(OC)c1OC`, the result was inactive.

As to `COC(=O)Nc1nc2ccc(S(=O)c3ccccc3)cc2[nH]1` (stereo not given), the result was inactive.

For the compound `CN(C)CCc1c[nH]c2ccc(CS(=O)(=O)N3CCCC3)cc12`, the outcome was inactive.

For the compound `CC1=CC(=O)c2ccccc2C1=O`, the outcome was inactive.

(Values after PubChem BioAssay (NCATS).)
